Measurements: the supplement of paper PMC10849652
About 7,900 targets were measured; listed, in parts, are those with a hit and a random draw of the rest. About 0.6% of all pairs of compound and target were hits. A number with no mark means an inactive call.

Experiments:
Assay in all cases: log2 fold change, soluble protein after heating vs DMSO (PISA); higher = thermal stabilisation; K562 cells, 10 uM, 30 min; active = over 0.2 and 3.5 SD of the protein, either way, in both replicates (recomputed)
[1] = compound: CN1CCN(CCOc2cc(OC3CCOCC3)c3c(Nc4c(Cl)ccc5c4OCO5)ncnc3c2)CC1 [saracatinib]
Outline: (§1)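 Soluble protein was quantified by TMTpro 16plex LC-MS/MS after channel sums were equalised. It was obtained as the supernatant after 21,000xg for 90 min from pooled aliquots of K562 cells (2×10^6 cells/mL, 10 μM compound, 30 min) heated for 3 min across 48°C-58°C and extracted in PBS with 0.5% NP-40 at 4°C. Thermal stability values are relative to control samples and come from duplicates. They are given as log2 fold changes.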

[2] = compound: CN1CCN(c2nc(C3=C(c4c[nH]c5ccccc45)C(=O)NC3=O)c3ccccc3n2)CC1 [sotrastaurin]
Outline: as §1

[3] = compound: CN1CC[C@H](c2c(O)cc(O)c3c(=O)cc(-c4ccccc4Cl)oc23)[C@H](O)C1 [alvocidib]
Outline: as §1

[4] = compound: CN1CCc2c(c3ccccc3n2Cc2ccc(C(=O)NO)cc2)C1 [Tubastatin A]
Outline: as §1

[5] = compound: CNC(=O)C1=CC=CC=C1NC2=NC(=NC=C2Cl)NC3=C(C=C(C=C3)N4CCOCC4)OC
Outline: as §1

[6] = compound: CNC(=O)c1ccc(Nc2ncc(C(F)(F)F)c(NCc3nccnc3N(C)S(C)(=O)=O)n2)cc1 [defactinib]
Outline: as §1

[7] = compound: CNCc1ccc(-c2[nH]c3cc(F)cc4c3c2CCNC4=O)cc1 [rucaparib]
Outline: as §1

[8] = compound: CNc1nc(-c2ccc3c(N)n[nH]c3c2)cc(N2C[C@@H](C(=O)NC3CCCCC3)CC[C@H]2C)n1
Outline: as §1

[9] = compound: COC(=O)N[C@@H](C)CNc1nccc(-c2cn(C(C)C)nc2-c2cc(Cl)cc(NS(C)(=O)=O)c2F)n1 [encorafenib]
Outline: as §1

[10] = compound: COC(=O)[C@H](CCSC)NC(=O)C1=C(C=C(C=C1)NC[C@H](CS)N)C2=CC=CC=C2
Outline: as §1

Chain of UniProt P51148 (P51148 whole entry, looked up): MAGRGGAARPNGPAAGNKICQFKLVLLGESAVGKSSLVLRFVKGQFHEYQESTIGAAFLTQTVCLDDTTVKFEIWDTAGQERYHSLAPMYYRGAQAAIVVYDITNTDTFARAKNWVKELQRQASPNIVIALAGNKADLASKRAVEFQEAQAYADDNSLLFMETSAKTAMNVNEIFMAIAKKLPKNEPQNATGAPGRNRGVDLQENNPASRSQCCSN
Chain of UniProt Q96EU6 (Q96EU6 whole entry, looked up): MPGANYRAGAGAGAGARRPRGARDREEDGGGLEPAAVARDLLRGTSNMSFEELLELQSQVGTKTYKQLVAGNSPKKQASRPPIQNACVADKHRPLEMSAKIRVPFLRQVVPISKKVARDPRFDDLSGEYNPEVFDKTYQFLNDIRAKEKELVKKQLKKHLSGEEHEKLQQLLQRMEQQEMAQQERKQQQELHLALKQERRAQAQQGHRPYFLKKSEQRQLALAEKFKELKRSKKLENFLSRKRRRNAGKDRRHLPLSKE
Chain of UniProt O75116 (O75116 whole entry, looked up): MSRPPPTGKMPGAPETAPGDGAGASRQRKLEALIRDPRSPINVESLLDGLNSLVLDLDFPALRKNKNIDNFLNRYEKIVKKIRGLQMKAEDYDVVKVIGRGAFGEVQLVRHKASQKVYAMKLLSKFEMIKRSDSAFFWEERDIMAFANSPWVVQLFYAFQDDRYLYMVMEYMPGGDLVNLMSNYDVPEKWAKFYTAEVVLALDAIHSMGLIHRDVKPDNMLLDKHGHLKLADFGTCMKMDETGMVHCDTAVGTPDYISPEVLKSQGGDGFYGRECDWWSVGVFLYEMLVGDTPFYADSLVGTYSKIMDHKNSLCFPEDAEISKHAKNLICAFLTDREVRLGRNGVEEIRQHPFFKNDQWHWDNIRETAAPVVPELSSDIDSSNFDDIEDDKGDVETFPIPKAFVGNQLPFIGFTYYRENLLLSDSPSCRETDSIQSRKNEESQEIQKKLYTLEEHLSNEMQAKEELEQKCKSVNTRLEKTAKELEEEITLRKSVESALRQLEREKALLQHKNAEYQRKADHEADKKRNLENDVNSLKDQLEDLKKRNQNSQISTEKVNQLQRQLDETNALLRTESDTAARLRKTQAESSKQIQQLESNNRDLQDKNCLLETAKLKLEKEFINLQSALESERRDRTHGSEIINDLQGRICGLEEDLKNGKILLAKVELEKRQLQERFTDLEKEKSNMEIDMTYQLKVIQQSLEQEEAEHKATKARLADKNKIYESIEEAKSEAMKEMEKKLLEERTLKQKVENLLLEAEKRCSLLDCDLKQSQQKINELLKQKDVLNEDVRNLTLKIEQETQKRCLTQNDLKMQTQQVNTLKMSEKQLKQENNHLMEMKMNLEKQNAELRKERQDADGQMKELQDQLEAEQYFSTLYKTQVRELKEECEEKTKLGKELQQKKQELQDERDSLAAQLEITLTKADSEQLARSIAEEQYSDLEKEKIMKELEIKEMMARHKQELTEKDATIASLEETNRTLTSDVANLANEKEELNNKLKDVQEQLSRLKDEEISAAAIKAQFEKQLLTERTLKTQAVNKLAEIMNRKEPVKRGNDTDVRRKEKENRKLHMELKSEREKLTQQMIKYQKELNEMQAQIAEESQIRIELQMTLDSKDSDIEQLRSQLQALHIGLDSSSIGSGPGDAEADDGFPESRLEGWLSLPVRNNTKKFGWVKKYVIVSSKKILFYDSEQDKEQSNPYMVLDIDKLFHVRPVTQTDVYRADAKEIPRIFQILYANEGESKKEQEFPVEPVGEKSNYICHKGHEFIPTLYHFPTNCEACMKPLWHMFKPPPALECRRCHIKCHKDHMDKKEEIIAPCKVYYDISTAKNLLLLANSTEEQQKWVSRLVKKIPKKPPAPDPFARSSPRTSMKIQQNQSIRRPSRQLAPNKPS
Chain of UniProt Q99719 (Q99719 whole entry, looked up): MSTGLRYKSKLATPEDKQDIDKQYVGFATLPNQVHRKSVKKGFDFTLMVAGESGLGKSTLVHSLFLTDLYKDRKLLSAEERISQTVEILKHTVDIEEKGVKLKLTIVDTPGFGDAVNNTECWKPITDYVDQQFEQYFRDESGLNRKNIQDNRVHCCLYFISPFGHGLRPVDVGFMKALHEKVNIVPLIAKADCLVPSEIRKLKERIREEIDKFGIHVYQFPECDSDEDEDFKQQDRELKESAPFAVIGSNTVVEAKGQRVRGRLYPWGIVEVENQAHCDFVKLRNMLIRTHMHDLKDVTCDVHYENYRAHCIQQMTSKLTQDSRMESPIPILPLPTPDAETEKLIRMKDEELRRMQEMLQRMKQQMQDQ
Chain of UniProt Q13546 (Q13546 whole entry, looked up): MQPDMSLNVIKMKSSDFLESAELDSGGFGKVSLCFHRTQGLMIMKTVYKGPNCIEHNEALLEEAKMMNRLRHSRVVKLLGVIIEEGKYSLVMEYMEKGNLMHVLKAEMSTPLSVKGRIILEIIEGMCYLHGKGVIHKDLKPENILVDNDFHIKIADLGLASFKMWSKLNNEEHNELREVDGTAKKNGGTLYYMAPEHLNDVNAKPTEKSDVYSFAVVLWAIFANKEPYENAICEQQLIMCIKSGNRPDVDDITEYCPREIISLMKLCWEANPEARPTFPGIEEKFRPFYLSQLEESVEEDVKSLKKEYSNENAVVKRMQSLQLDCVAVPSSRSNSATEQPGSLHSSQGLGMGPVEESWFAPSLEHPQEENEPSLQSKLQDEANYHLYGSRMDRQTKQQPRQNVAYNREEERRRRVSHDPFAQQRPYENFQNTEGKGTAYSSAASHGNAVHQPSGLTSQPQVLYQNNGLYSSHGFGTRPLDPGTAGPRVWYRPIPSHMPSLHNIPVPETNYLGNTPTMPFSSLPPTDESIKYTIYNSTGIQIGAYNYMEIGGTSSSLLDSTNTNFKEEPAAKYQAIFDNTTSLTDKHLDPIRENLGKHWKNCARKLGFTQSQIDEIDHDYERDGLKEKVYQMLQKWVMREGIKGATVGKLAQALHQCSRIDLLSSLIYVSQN
Chain of UniProt P63208 (P63208 whole entry, looked up): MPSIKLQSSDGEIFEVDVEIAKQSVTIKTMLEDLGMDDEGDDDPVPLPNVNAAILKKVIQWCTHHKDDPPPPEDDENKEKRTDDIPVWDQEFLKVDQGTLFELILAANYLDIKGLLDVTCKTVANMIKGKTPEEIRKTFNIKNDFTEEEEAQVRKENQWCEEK
Chain of UniProt Q04864 (Q04864 whole entry, looked up): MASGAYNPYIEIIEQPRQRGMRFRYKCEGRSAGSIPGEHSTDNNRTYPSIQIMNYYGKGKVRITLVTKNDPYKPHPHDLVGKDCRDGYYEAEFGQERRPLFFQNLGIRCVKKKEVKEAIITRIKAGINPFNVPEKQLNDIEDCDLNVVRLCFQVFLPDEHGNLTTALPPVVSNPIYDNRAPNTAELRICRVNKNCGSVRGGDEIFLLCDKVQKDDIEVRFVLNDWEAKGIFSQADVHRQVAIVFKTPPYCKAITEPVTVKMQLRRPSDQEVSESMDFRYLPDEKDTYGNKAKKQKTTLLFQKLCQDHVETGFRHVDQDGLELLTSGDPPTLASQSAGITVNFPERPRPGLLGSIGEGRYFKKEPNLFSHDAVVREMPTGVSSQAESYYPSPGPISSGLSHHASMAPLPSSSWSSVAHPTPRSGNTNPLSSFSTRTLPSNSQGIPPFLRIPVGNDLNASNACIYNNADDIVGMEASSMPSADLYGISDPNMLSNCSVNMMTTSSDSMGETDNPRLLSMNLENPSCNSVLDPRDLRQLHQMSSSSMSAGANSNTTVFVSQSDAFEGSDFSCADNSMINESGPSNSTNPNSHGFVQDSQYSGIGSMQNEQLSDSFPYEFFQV
Chain of UniProt O43818 (O43818 whole entry, looked up): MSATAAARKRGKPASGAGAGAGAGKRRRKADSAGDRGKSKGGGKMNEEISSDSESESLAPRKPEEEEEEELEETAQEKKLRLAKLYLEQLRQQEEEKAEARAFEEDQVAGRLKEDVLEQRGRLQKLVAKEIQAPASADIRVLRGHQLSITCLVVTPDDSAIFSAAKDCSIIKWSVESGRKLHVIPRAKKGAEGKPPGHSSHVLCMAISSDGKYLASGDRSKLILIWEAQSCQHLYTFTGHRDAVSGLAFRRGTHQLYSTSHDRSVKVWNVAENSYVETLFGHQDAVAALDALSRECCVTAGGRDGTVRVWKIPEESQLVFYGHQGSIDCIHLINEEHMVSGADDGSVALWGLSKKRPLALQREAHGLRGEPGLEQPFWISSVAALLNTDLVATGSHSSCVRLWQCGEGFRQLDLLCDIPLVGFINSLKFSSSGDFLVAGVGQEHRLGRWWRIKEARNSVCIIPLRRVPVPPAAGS
Chain of UniProt O00584 (O00584 whole entry, looked up): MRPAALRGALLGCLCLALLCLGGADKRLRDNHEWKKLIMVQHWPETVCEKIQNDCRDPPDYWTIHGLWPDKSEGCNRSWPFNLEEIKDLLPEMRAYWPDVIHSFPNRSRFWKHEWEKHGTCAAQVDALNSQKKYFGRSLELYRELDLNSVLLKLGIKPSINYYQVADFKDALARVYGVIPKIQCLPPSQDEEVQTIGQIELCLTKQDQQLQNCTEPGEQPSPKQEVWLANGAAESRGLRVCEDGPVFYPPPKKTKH
Chain of UniProt Q99496 (Q99496 whole entry, looked up): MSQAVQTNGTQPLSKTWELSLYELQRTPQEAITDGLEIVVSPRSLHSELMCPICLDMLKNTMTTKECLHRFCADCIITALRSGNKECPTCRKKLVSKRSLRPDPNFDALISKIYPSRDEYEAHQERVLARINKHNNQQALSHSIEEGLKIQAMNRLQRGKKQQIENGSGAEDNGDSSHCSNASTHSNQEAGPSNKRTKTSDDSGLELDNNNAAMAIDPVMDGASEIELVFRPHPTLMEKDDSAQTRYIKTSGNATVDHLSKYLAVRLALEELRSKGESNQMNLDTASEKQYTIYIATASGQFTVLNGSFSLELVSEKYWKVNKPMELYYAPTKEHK
Chain of UniProt Q9BUV8 (Q9BUV8 whole entry, looked up): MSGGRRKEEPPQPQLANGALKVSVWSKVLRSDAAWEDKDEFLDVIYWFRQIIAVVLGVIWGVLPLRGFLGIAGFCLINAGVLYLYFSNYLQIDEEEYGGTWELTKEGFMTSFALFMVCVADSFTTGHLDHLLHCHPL

Target | log2 fold change [1] | log2 fold change [2] | log2 fold change [3] | log2 fold change [4] | log2 fold change [5] | log2 fold change [6] | log2 fold change [7] | log2 fold change [8] | log2 fold change [9] | log2 fold change [10]
SKP1 (UniProt P63208) | 0.157 | -0.023 | -0.032 | 0.002 | 0.165 | 0.066 | -0.051 | 0.028 | -0.005 | 0.072
ROCK2 (UniProt O75116) | 0.02 | -0.096 | -0.01 | -0.001 | -0.062 | -0.097 | -0.027 | 0.212 | 0.042 | -0.003
RRP9 (UniProt O43818) | 0.08 | 0.044 | 0.057 | 0 | -0.069 | -0.075 | 0.019 | -0.094 | -0.005 | 0.042
RNASET2 (UniProt O00584) | 0.009 | 0.01 | 0.077 | 0.003 | -0.031 | -0.004 | -0.163 | -0.067 | 0.015 | -0.002
RAF1 isoform 2 (UniProt P04049) | -0.029 | -0.167 | -0.105 | -0.036 | 0.078 | -0.075 | 0.125 | 0.176 | 0.737 (active) | -0.069
SEPTIN5 (UniProt Q99719) | 0.051 | 0.001 | -0.042 | -0.035 | -0.022 | 0.008 | -0.036 | 0.003 | -0.007 | -0.006
SDHAF2 (UniProt Q9NX18) | 0.08 | -0.035 | -0.026 | 0.037 | 0.016 | -0.002 | 0.115 | -0.078 | -0.003 | 0.01
RAVER1 (UniProt E9PAU2) | -0.086 | -0.376 | -0.624 | 0.413 | -0.069 | -0.322 | -0.186 | -0.087 | 0.105 | -0.065
RIPK1 (UniProt Q13546) | -0.197 | -0.208 | -0.047 | 0.017 | 0.191 | 0.028 | 0.161 | 0.212 | 0.073 | -0.097
RNF2 (UniProt Q99496) | 0.025 | -0.105 | -0.149 | 0.111 | 0.091 | -0.029 | -0.054 | -0.059 | 0.003 | 0.1
RAB5IF isoform 5 (UniProt Q9BUV8) | 0.114 | -0.018 | -0.115 | -0.139 | -0.08 | -0.01 | -0.014 | -0.018 | 0.08 | 0.031
RAB5C isoform 2 (UniProt P51148) | 0.08 | -0.011 | 0.011 | 0.013 | -0.013 | -0.011 | -0.02 | 0.003 | -0.039 | 0.017
RPS20 isoform 2 (UniProt P60866) | -0.1 | 0.019 | 0.196 | 0.054 | 0.066 | 0.216 | 0.093 | -0.009 | 0.041 | 0.001
RRP36 (UniProt Q96EU6) | -0.021 | -0.067 | 0.211 | 0.17 | 0.073 | 0.351 | 0.057 | 0.007 | 0.092 | 0.05
REL (UniProt Q04864) | -0.028 | -0.049 | -0.059 | 0.008 | 0.052 | -0.12 | 0.089 | -0.013 | -0.046 | -0.016
